Assay [1] is described as follows: qHTS assay to identify small molecule antagonists of the thyroid receptor (TR) signaling pathway - cell viability counter screen (AID 743064). Further: nearly all actives have a fitted effect of over 50% in size. Further: potency means the concentration at half of the fitted maximal effect. In short, it runs like this:
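Rat GH3 pituitary tumor cells stably expressing two TR response elements driving luciferase were plated, rested 4 h, then dosed with library compounds and T3 (1 nM final). After 23.5 h at 37 °C, CellTiter-Fluor was added for 30 min and fluorescence recorded.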
On the technique in general: In qHTS, concentration-response curves come from the screen itself.

Assay [2] in a line: qHTS assay to identify small molecule antagonists of the thyroid receptor (TR) signaling pathway (AID 743065). Further: nearly all actives have a fitted effect of over 55% in size. Further: potency means the concentration at half of the fitted maximal effect. In short, it runs like this: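 GH3.TRE-Luc rat pituitary cells carrying two TR response elements driving luciferase were plated for 4 h, given compound plus 1 nM T3 (final), and incubated 23.5 h at 37 C. ONE-Glo luminescence measured reporter inhibition; CellTiter-Fluor fluorescence tracked cytotoxicity.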

Assay [3] deals with thyroid hormone receptor (rat, GH3 cells). Kind of assay: qHTS assay to identify small molecule agonists of the thyroid receptor (TR) signaling pathway (AID 743066; calls by dose curve).
In assay [4] the target is Estrogen receptor (Homo sapiens) (UniProt P03372). As to the kind of experiment: qHTS assay to identify small molecule agonists of the estrogen receptor alpha (ER-alpha) signaling pathway (AID 743075; calls by dose curve;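 further: HEK293 GripTite cells with ER-alpha and UAS-driven beta-lactamase reporter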).
Chain of Estrogen receptor (Homo sapiens) (P03372 whole entry, looked up): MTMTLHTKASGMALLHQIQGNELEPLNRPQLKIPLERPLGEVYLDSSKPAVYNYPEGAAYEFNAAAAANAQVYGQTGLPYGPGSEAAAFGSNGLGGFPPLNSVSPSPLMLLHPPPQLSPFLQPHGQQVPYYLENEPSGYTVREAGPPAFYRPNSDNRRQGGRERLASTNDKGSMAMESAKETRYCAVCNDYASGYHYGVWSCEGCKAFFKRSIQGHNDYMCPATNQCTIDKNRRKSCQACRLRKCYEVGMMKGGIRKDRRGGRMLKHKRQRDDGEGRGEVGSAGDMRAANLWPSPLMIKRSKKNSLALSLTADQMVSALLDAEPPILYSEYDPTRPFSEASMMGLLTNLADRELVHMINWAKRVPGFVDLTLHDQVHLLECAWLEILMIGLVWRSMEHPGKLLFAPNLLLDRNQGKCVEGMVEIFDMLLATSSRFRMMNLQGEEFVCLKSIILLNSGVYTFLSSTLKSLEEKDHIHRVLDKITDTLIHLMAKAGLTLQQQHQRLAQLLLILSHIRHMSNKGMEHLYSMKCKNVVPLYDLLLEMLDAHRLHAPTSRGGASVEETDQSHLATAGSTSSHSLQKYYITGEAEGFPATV
Assay [5] shares this target. As to the kind of experiment: qHTS assay to identify small molecule agonists of the estrogen receptor alpha (ER-alpha) signaling pathway using the BG1 cell line (AID 743079). Further: nearly all actives have a fitted effect of over 20% in size.
A short description of assay [6]: qHTS assay to identify small molecule antagonists of the estrogen receptor alpha (ER-alpha) signaling pathway using the BG1 cell line - cell viability counter screen (AID 743081).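 Further: compound given together with 17beta-estradiol as the ER stimulus; series mostly up to about 70 µM; nearly all actives have a fitted effect of over 45% in size.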
Another assay addresses Aromatase (Homo sapiens) (UniProt P11511). As to the kind of experiment: qHTS assay to identify aromatase inhibitors (AID 743083). Further: series mostly up to about 70 µM; nearly all actives have a fitted effect of over 55% in size.
For assay [7], the target named is Estrogen receptor (Homo sapiens) (UniProt P03372). Kind of assay: qHTS assay to identify small molecule antagonists of the estrogen receptor alpha (ER-alpha) signaling pathway (AID 743069; active means well fitted curve in the direction sought with a large enough effect in the signal ratio in the repeat runs, not every such curve was filed as active; the % refers to the signal ratio). In short, it runs like this:
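Estradiol-stimulated ER-alpha-UAS-bla HEK293 cells, 18 hr compound exposure at 37C. LiveBLAzer B/G substrate, 2 hr RT, fluorescence read.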

A short description of assay [8]: qHTS assay to identify small molecule antagonists of the estrogen receptor alpha (ER-alpha) signaling pathway - cell viability counter screen (AID 743074; calls by dose curve;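 further: HEK293 cells carrying ER-alpha-UAS-bla reporter stimulated with 17beta-estradiol; nearly all actives have a fitted effect of over 45% in size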).
Assay [9] in a line: qHTS assay to identify small molecule antagonists of the estrogen receptor alpha (ER-alpha) signaling pathway using the BG1 cell line (AID 743080; calls by dose curve;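 further: BG1 cells stimulated with 17beta-estradiol alongside compound; nearly all actives have a fitted effect of over 25% in size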; further: potency means the concentration at half of the fitted maximal effect). In short, it runs like this:
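Luminescence from a 4×ERE-luciferase reporter in BG1-Luc-4E2 cells served as read-out. Cells, pre-cultured 5 days in stripped-serum phenol-red-free medium, were exposed to compound with 17beta-estradiol co-stimulation for 21.5 h at 37 C.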

Where “and” joins values, the source holds several entries; their conditions need not be identical. Equal values may be shown once. Records with an inconclusive call do not appear. Where a structure was tested more than once in an assay, its records may differ in their call. Calls of active or inactive are those of the source. Unless noted, the call rests on the fitted dose curve; in most records, active means well fitted curve in the direction sought with a large enough effect in the repeat runs; inconclusive means weak or mixed curves; inactive means no such curve, though single readings can be large; an effect the other way counts as inactive or inconclusive.

Chain of Aromatase (Homo sapiens) (P11511 whole entry, looked up): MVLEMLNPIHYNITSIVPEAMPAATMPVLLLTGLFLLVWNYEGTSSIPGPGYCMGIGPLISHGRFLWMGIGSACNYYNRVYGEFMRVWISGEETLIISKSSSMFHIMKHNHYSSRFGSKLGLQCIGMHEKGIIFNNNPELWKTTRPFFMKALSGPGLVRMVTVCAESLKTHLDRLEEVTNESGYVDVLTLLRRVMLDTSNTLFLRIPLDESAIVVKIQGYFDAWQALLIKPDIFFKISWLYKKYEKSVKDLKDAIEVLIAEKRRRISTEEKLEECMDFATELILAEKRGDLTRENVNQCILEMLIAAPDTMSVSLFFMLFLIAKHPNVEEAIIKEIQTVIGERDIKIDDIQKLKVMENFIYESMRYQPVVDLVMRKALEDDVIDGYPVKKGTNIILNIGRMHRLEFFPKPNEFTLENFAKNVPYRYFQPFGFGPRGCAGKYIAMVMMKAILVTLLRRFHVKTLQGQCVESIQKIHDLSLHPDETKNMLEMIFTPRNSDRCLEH

On to `COc1cc(C(=O)NCc2ccc(OCCN(C)C)cc2)cc(OC)c1OC`, for which the Potency result in assay [1], in [2], in [4] and in assay [5] was “inactive” in each case. For the same molecule, the molecule was classed as inactive (in [3]; in assay [6]; with Aromatase (Homo sapiens)).
Take `CCNS(=O)(=O)c1ccc(C)cc1`: the Potency entry in assay [1], in assay [7], in assay [8], in assay [4], in [5] and in assay [9] was “inactive” throughout. Further, the outcome (in assay [3]; in assay [6]; in the assay with Aromatase (Homo sapiens)) was inactive.
Regarding `OCCc1ccccn1`, the Potency entry in assay [1], in assay [2] and in [8] was “inactive” in each case. Also, the molecule was classed as inactive (in assay [3]; in assay [6]; with Aromatase (Homo sapiens)).
With `CCCc1ncc(C[n+]2ccccc2C)c(N)n1`, the Potency result in assay [1], in [2] and in assay [8] was “inactive” in each case. For the same molecule, the molecule was called inactive (in assay [3]; in assay [6]; with Aromatase (Homo sapiens)).
Regarding `Nc1ccncc1N`, the Potency entry in assay [1], in assay [2] and in assay [8] was “inactive” in each case. The call (in assay [3]; in [6]; with Aromatase (Homo sapiens)) was inactive.
In the case of `CC(C)CC(C)(N)C#N` (centres undefined), the Potency entry in assay [1], in assay [2] and in [8] was “inactive” throughout. Besides, the molecule was called inactive (in assay [3]; in assay [6]; with Aromatase (Homo sapiens)).
Regarding `CCC(=O)OCc1ccccc1`, the Potency result in [1], in assay [2] and in assay [8] was “inactive” each time. The molecule was classed as inactive (in assay [3]; in [6]; with Aromatase (Homo sapiens)).
For the molecule `CCC(C)(CCCC(C)C)OC(C)=O` (centres undefined), the Potency entry in [1], in assay [7], in assay [8], in assay [4], in assay [5] and in [9] was “inactive” throughout. Further, the molecule was called inactive (in assay [3]; in [6]; with Aromatase (Homo sapiens)).
As to `CC(C)C1CCC(O)CC1` (centres undefined), the Potency entry in assay [1], in assay [2] and in assay [8] was “inactive” throughout. The result (in [3]; in assay [6]; in the assay with Aromatase (Homo sapiens)) was inactive.
For `CCCCCCCCN1CCCC1=O`, the Potency entry in assay [1], in assay [2] and in assay [8] was “inactive” throughout. Besides, the molecule was called inactive (in assay [3]; in assay [6]; in the assay with Aromatase (Homo sapiens)).
Consider `CCC(C)(CN(C)C)OC(=O)c1ccccc1` (centres undefined), for which the Potency result in assay [1], in [2] and in [8] was “inactive” throughout. Moreover, the call (in [3]; in assay [6]; with Aromatase (Homo sapiens)) was inactive.
As to `NC(CCC(=O)O)C(=O)O` (centres undefined), the Potency result in assay [1], in [7], in assay [8], in assay [4], in assay [5] and in assay [9] was “inactive” in each case. Moreover, the molecule was classed as inactive (in [3]; in [6]; with Aromatase (Homo sapiens)).
With `CCCc1nn(C)c2c(=O)[nH]c(-c3cc(S(=O)(=O)N4CCN(C)CC4)ccc3OCC)nc12`, the Potency result in assay [1], in assay [2] and in assay [8] was “inactive” each time. The result (in [3]; in [6]; with Aromatase (Homo sapiens)) was inactive.
In the case of `CCOC(=O)COC(=O)c1ccccc1C(=O)OCC`, the Potency entry in assay [1], in assay [7], in [8], in [4], in [5] and in [9] was “inactive” each time. Moreover, the outcome (in assay [3]; in [6]; with Aromatase (Homo sapiens)) was inactive.
Regarding `C[N+]1(CC2COC(c3ccccc3)(c3ccccc3)O2)CCCCC1` (centres undefined), the Potency result in [1], in assay [2] and in assay [8] was “inactive” each time. The molecule was called inactive (in assay [3]; in assay [6]; with Aromatase (Homo sapiens)).
Consider `O=S(=O)(O)c1cccc2ccccc12`, for which the Potency result in assay [1], in assay [2] and in assay [8] was “inactive” throughout. Also, the molecule was classed as inactive (in assay [3]; in assay [6]; in the assay with Aromatase (Homo sapiens)).
In the case of `C=CC(=O)OCCCl`, the Potency entry in assay [1], in [7], in assay [8], in assay [4], in [5] and in [9] was “inactive” in each case. Moreover, the result (in [3]; in [6]; with Aromatase (Homo sapiens)) was inactive.
As for `CCCCN1C=CN(C)C1`, the Potency result in assay [1], in assay [7], in [8], in [4], in assay [5] and in assay [9] was “inactive” throughout. Further, the result (in [3]; in [6]; with Aromatase (Homo sapiens)) was inactive.
`CC(=O)O[C@@]12CO[C@@H]1C[C@H](O)[C@@]1(C)C(=O)[C@H](O)C3=C(C)[C@@H](OC(=O)[C@H](O)[C@@H](NC(=O)OC(C)(C)C)c4ccccc4)C[C@@](O)([C@@H](OC(=O)c4ccccc4)[C@H]21)C3(C)C`: the Potency was 29.8 nM (active) and 106 nM (active) in assay [1]; 29.8 nM (active) in [2]; 59.6 nM (active) and inactive in assay [9]. In addition, the outcome (in [3]; in [6]; with Aromatase (Homo sapiens)) was inactive. Further, the Potency entry in assay [4] and in assay [5] was “inactive” in each case.
With `CNCCO`, the Potency entry in assay [1], in assay [2] and in [8] was “inactive” each time. The molecule was classed as inactive (in assay [3]; in assay [6]; with Aromatase (Homo sapiens)).
In the case of `NO`, the Potency result in [1], in assay [2] and in assay [8] was “inactive” each time. In addition, the result (in assay [6]; with Aromatase (Homo sapiens)) was inactive.
In the case of `c1ccc(Cc2ccccc2)cc1`, the Potency entry in [1], in assay [7], in [8], in assay [4], in [5] and in assay [9] was “inactive” each time. Moreover, the call (in assay [3]; in assay [6]; in the assay with Aromatase (Homo sapiens)) was inactive.
`CO[Si](C)(OC)c1ccccc1`: the Potency result in assay [1], in [7], in assay [8], in [4], in assay [5] and in assay [9] was “inactive” in each case. Moreover, the molecule was classed as inactive (in assay [3]; in [6]; with Aromatase (Homo sapiens)).
On to `FB(F)F`, for which the Potency result in [1], in assay [7], in [8], in [4], in assay [5] and in assay [9] was “inactive” throughout. The outcome (in assay [3]; in assay [6]; in the assay with Aromatase (Homo sapiens)) was inactive.
In the case of `CC12CCC(C(=O)C1=O)C2(C)C` (centres undefined), the Potency result in assay [1] and in assay [2] was “inactive” each time. The call (in [3]; in assay [6]; with Aromatase (Homo sapiens)) was inactive.
For the molecule `CCCn1cc[n+](C)c1C`, the Potency entry in assay [1], in [2] and in assay [8] was “inactive” in each case. Besides, the outcome (in assay [3]; in [6]; in the assay with Aromatase (Homo sapiens)) was inactive.
On to `CCOC(=O)OC(C)OC1=C(C(=O)Nc2ccccn2)N(C)S(=O)(=O)c2ccccc21` (centres undefined), for which the Potency entry in assay [1], in assay [2], in [4] and in [9] was “inactive” throughout. In addition, the call (in assay [3]; in [6]; in the assay with Aromatase (Homo sapiens)) was inactive.
As for `CCCCCCC#CC(=O)OC`, the Potency entry in assay [1], in [2] and in assay [8] was “inactive” each time. Besides, the molecule was called inactive (in assay [3]; in assay [6]; in the assay with Aromatase (Homo sapiens)).
For `O=C1CCCCCCCCCCCCCCO1`, the Potency result in [1], in assay [2] and in assay [8] was “inactive” throughout. Moreover, the outcome (in assay [3]; in assay [6]; with Aromatase (Homo sapiens)) was inactive.
On to `CCCCS(=O)(=O)N[C@@H](Cc1ccc(OCCCCC2CCNCC2)cc1)C(=O)O`, for which the Potency result in [1], in assay [7], in [4], in assay [5] and in [9] was “inactive” throughout. Also, the result (in [3]; in [6]; in the assay with Aromatase (Homo sapiens)) was inactive.
Turning to `Cc1ccc(C(=O)Nc2ccc(S(=O)(=O)O)c3cc(S(=O)(=O)O)cc(S(=O)(=O)O)c23)cc1NC(=O)c1cccc(NC(=O)Nc2cccc(C(=O)Nc3cc(C(=O)Nc4ccc(S(=O)(=O)O)c5cc(S(=O)(=O)O)cc(S(=O)(=O)O)c45)ccc3C)c2)c1`, the Potency entry in assay [1], in assay [7], in [4], in [5] and in [9] was “inactive” in each case. Moreover, the molecule was classed as inactive (in assay [3]; in assay [6]; with Aromatase (Homo sapiens)).
For the molecule `C=C(C)C(=O)OCCOCCOCCOCCOC(=O)C(=C)C`, the Potency entry in [1] and in assay [8] was “inactive” throughout. The molecule was classed as inactive (in assay [3]; in [6]; with Aromatase (Homo sapiens)).

These data come from PubChem BioAssay (Tox21).
